Bioassay records as filed in PubChem.
SW480 rereplic: A quantitative high throughput screen for small molecules that induce DNA re-replication in SW480 colon adenocarcinoma cells; Potency, µM (doses to about 46.1 µM), for the others: at the highest dose re-replication activation, most hits filed as activators; 1.8% of 340,000 active; SW480 DNA re-replication, Hoechst DNA content imaging, 48 h; AID 624297, 2012; note: potency is the fitted concentration of half-maximal effect; % of control where 0% means no effect; nearly all actives have a fitted effect of over 55% in size
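Compounds, transferred as 23 nL by pin tool, were incubated with cells for 48 hr; DNA content per nucleus was then quantified by Hoechst staining and fluorescence plate imaging.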
Vif-APOBEC3G blk: qHTS for Inhibitors of Vif-A3G Interactions: qHTS | DNA dC->dU-editing enzyme APOBEC-3G (Homo sapiens), Q9HC16 | Potency, µM (highest dose often 46.1 µM), for inactives: at the highest dose activity, negative = active, most hits filed as inhibitors | 0.076% of 410,000 active | HeLa A3G-eYFP + Vif (tagged APOBEC3G with the HIV-1 protein that degrades it), YFP fluorescence, overnight; note: potency is the fitted concentration of half-maximal effect; % is set by controls: 0 for no effect and ±100 for the full control effect; nearly all actives have a fitted effect of over 60% in size
Target sequence (Q9HC16 whole entry, looked up): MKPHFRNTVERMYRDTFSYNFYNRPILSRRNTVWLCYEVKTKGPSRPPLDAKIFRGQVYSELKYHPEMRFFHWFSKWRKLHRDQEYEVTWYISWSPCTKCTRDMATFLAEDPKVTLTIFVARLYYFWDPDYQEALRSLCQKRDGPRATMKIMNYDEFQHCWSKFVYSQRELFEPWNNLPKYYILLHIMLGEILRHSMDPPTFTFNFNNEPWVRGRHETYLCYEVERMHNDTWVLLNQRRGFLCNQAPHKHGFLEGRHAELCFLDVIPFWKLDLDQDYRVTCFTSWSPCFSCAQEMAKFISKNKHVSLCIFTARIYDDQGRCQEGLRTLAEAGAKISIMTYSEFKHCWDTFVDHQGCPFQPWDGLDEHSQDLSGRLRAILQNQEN
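HeLa cells stably expressing Vif and C-terminally eYFP-tagged A3G, seeded overnight at 37 deg C, then exposed to compound by pintool overnight at 37 deg C. Rise in yellow fluorescence (Ex 488/Em 500-530, Acumen) marks blocked Vif-driven A3G degradation.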
IL1B secr inh: qHTS for Inhibitors of Inflammasome Signaling: IL-1-beta AlphaLISA Primary Screen. THP-1 LPS/ATP IL-1B secretion, AlphaLISA, 16 h; stronger effect = lower value. activity change, % at 57.5 µM. 4.7% of 360,000 active; in the data active = activity change below about -50%; inconclusive = mostly about -30% to -49%; note: % is set by controls: 0 for no effect and ±100 for the full control effect
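THP-1 cells pretreated 1 hr with compounds (up to 57.5 uM final), then stimulated with LPS (250 ng/mL final) plus ATP (1.25 mM final); secreted IL-1B measured by AlphaLISA after 16 hr, decreased signal indicating inhibition.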
MCF10A rereplic: A quantitative high throughput screen for small molecules that induce DNA re-replication in MCF 10a normal breast cells; MCF 10A DNA re-replication, Hoechst nuclear intensity, 48 h; Potency, µM (series often up to 46.1 µM), for the others: top-dose activity, positive = re-replication, most hits filed as activators; 2.9% of 350,000 active; AID 624296, 2012; note: potency is the fitted concentration of half-maximal effect; % of control where 0% means no effect; nearly all actives have a fitted effect of over 50% in size
Vif-APOBEC3F blk: qHTS for Inhibitors of Vif-A3F Interactions: qHTS; HeLa A3F-eYFP + Vif (tagged APOBEC3F with the HIV-1 protein that degrades it), YFP fluorescence increase; Potency, µM (top dose mostly 46.1 µM), for the others: top-dose activity, negative = active; 0.2% of 390,000 active; AID 602313, 2012; note: potency is the fitted concentration of half-maximal effect; % of control where 0% means no effect; nearly all actives have a fitted effect of over 65% in size
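HeLa cells stably expressing Vif plus C-terminally eYFP-tagged A3F were seeded, incubated overnight at 37 deg C, dosed with compound, incubated overnight again at 37 deg C. Yellow fluorescence (Ex 488/Em 500-530) reported blocked Vif-mediated A3F-eYFP degradation.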
Giardia kill: Small Molecules that selectively kill Giardia lamblia: qHTS; activity change, % at 7.66 µM, hits read low; 0.15% of 340,000 active; AID 540267, 2011; Giardia lamblia trophozoite viability; in the data active = activity change below about -80%; inconclusive = between about -30% and that limit;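 note: parasites exposed to compound for two days anaerobically before the ATP read; % is set by controls: 0 for no effect and ±100 for the full control effect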
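Giardia trophozoites, 100 cells per well, were exposed to compounds for 48 hrs at 37 deg C under anaerobic conditions; viability was then read as ATP content by bioluminescence after 15-30 min at room temperature.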
* hit, by the source's call; [ ] = dose if it differs, or a comment. Shown are actives, neighbours in structure and some others; about 6.9% of the full set was active somewhere. Unless noted, calls come from the whole dose curve; as a rule, active = well fitted curve in the direction sought with a large enough effect; inconclusive = small, poorly fitted or top-dose-only effect, or another doubt; inactive = no such curve, though single readings can be large; an effect the other way counts as inactive or inconclusive.

`COc1ccc(NC(=O)c2ccc(C)cc2Cl)c([N+](=O)[O-])c1` gave SW480 rereplic 0%, Vif-APOBEC3G blk -2%, IL1B secr inh -30, MCF10A rereplic 6%, Vif-APOBEC3F blk 0% and Giardia kill 4.
Screening CCCn1nnc(NC(=O)Cc2ccc(Cl)cc2)n1 returned SW480 rereplic -2%, Vif-APOBEC3G blk -3%, IL1B secr inh 12, MCF10A rereplic 8.2µM*, Vif-APOBEC3F blk -2% and Giardia kill -9.
O=C(NCC1CCN(Cc2ccc(F)cc2)CC1)c1cc2ccc3cccnc3c2[nH]1 was read as Vif-APOBEC3G blk 8% and Vif-APOBEC3F blk -2%.
`Cc1ccc(NC(=O)/C(C#N)=C/c2cc(C)n(-c3ccc(F)cc3)c2C)cc1C` gave Vif-APOBEC3G blk -2% and Vif-APOBEC3F blk -6%.
Screening O=C(O)c1cc(-c2cccnc2)nc2ccc(Br)cc12 returned SW480 rereplic 2%, Vif-APOBEC3G blk 1%, IL1B secr inh 36, MCF10A rereplic -17%[9.22 µM], Vif-APOBEC3F blk 1% and Giardia kill 24.
c1ccc(Cn2nnnc2C(c2ccccc2)N2CCN(Cc3ccncc3)CC2)cc1 (configuration not stated) was read as Vif-APOBEC3G blk 2% and Giardia kill 6.
For Cc1cc(OCCCN2CCC(C(O)(c3ccccc3)c3ccccc3)CC2)ccc1Br the results were IL1B secr inh -75*.
For CCOC(=O)C1(Cc2ccccc2)CCN(Cc2cccn2-c2nccs2)CC1 the results were SW480 rereplic inconclusive, Vif-APOBEC3G blk inconclusive, IL1B secr inh inconclusive, MCF10A rereplic inconclusive, Vif-APOBEC3F blk -16% and Giardia kill 1.
Cc1oc(-c2cccc(Cl)c2)nc1CS(=O)(=O)CC(=O)NC(C)CCc1ccccc1 (configuration not stated) was read as Vif-APOBEC3G blk 0% and Vif-APOBEC3F blk 0%.
COC(=O)c1sc(NC(=O)COc2ccc(C)cc2)nc1C was read as SW480 rereplic 0%, Vif-APOBEC3G blk 0%, IL1B secr inh -63*, MCF10A rereplic 1%, Vif-APOBEC3F blk -6% and Giardia kill -19.
CC[N+]1(CC(=O)c2ccc(Br)cc2)CCCCC1 was read as Vif-APOBEC3G blk -1%.
`COC(=O)c1ccc(NC(=O)c2ccc(OC(C)=O)c(OC)c2)cc1` gave SW480 rereplic 0%, Vif-APOBEC3G blk -1%, IL1B secr inh -59*, MCF10A rereplic 0%, Vif-APOBEC3F blk -1% and Giardia kill -5.
Cc1cc(C)c2nc(N3CCC(C(=O)N4CCN(c5ncccn5)CC4)CC3)sc2c1 was read as SW480 rereplic inconclusive, Vif-APOBEC3G blk 0%, IL1B secr inh -78*, MCF10A rereplic 0%, Vif-APOBEC3F blk 1% and Giardia kill -10.
For CCOC(=O)c1c(CN(CC)CC)n(-c2ccccc2)c2ccc(O)cc12 the results were SW480 rereplic -4%, Vif-APOBEC3G blk 13µM*, IL1B secr inh -60*, MCF10A rereplic inconclusive, Vif-APOBEC3F blk -2% and Giardia kill -24.
Screening O=C(Nc1cccc(-c2csc(Nc3cccc(C(F)(F)F)c3)n2)c1)c1ccccc1 returned SW480 rereplic 17%, Vif-APOBEC3G blk -4%, IL1B secr inh 4, MCF10A rereplic inconclusive, Vif-APOBEC3F blk 2% and Giardia kill 14.
`NC(Cc1ccc(C(F)(F)F)cc1)c1csc(NC(=O)NCCc2ccccc2)n1` (configuration not stated) gave Vif-APOBEC3G blk 3% and IL1B secr inh -101*.
Screening O=C(O)Cc1sc(NCCc2ccccc2)nc1-c1ccc(F)cc1 returned SW480 rereplic -28%, Vif-APOBEC3G blk -8%, IL1B secr inh -10, MCF10A rereplic inconclusive, Vif-APOBEC3F blk inconclusive and Giardia kill -2.
`CC1(C)COC2(OC1)C(=O)Nc1ccccc12` gave SW480 rereplic -27%, Vif-APOBEC3G blk -1%, IL1B secr inh 14, MCF10A rereplic inconclusive, Vif-APOBEC3F blk 12% and Giardia kill 3.
CC(C)Cn1c(SCc2nc3ccccc3c(=O)[nH]2)nc2ccccc2c1=O was read as SW480 rereplic inconclusive, Vif-APOBEC3G blk 0%, IL1B secr inh 6, MCF10A rereplic 11µM*, Vif-APOBEC3F blk -4% and Giardia kill 13.
CC(=O)Nc1ccc(NC(=O)C2CCC(N3C(=O)C4C5C=CC(C6CC56)C4C3=O)CC2)cc1 (configuration not stated) was read as SW480 rereplic 2%, Vif-APOBEC3G blk -2%, IL1B secr inh 20, MCF10A rereplic 23µM*, Vif-APOBEC3F blk 12% and Giardia kill -19.
CCc1nnc(NC(=O)CSc2nnc(-c3ccccc3O)n2-c2ccc(C)cc2C)s1 was read as SW480 rereplic 18µM*, Vif-APOBEC3G blk inconclusive, IL1B secr inh 51, MCF10A rereplic 9.2µM*, Vif-APOBEC3F blk -4% and Giardia kill -5.
For CN(C)c1ccc(SC#N)cc1 the results were SW480 rereplic -5%[9.22 µM], Vif-APOBEC3G blk 2%, IL1B secr inh -99*, MCF10A rereplic -7%, Vif-APOBEC3F blk -3% and Giardia kill 7.
`COC(=O)c1c(Oc2ccc(OC)cc2)nnc(-c2ccccc2)c1-c1ccccc1` gave Vif-APOBEC3G blk 3% and Vif-APOBEC3F blk 0%.
Cc1cc(C(=O)CSc2ncnc3ccccc23)c(C)n1C1CC1 was read as SW480 rereplic -7%, Vif-APOBEC3G blk 0%, IL1B secr inh -22, MCF10A rereplic 2%, Vif-APOBEC3F blk -8% and Giardia kill -6.
For O=C(NCc1cccc(Cl)c1)c1ccc(-c2ccc(F)c(F)c2)c2ccoc12 the results were Vif-APOBEC3G blk 3% and IL1B secr inh 0.
`O=[N+]([O-])c1ccc(Sc2cc[n+]([O-])c3ccccc23)c([N+](=O)[O-])c1` gave SW480 rereplic 0.82µM*, Vif-APOBEC3G blk -5%, IL1B secr inh -108*, MCF10A rereplic 19%, Vif-APOBEC3F blk 0% and Giardia kill 20.
For COc1cc(CNc2ccc3[nH]c(=O)[nH]c3c2)cc(Cl)c1OCc1ccccc1F the results were Vif-APOBEC3G blk -17% and Vif-APOBEC3F blk -17%.
